Screens deposited in PubChem by National Center for Advancing Translational Sciences (NCATS).
Sampled rows, rich in hits. Any-hit rate of the full collection: about 19%.
IL-1B inflam inh: inflammasome signaling inhibition, IL-1 beta readout | THP-1 LPS/ATP IL-1B secretion, AlphaLISA, 16 h; active compounds read low | activity change, % at 57.5 µM | 360,000 compounds, 4.7% hits; in the data active means activity change below about -50%; inconclusive means mostly about -30% to -49%
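THP-1 cells pretreated 1 hr with compounds (up to 57.5 uM final), then stimulated with LPS (250 ng/mL final) plus ATP (1.25 mM final); secreted IL-1B measured by AlphaLISA after 16 hr, decreased signal indicating inhibition.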
DT40 TDP1 CPT: DT40-hTDP1 cell growth loss with CPT | chicken DT40 Tdp1-/-;hTDP1 cells + 20 nM CPT, ATP luminescence, 48 h | Potency, µM (doses to about 46.2 µM), inactives show at the highest dose activity change, negative = growth inhibition, hits mostly inhibitors | 420,000 compounds, 12% hits | AID 686979; further: potency means the concentration at half of the fitted maximal effect; nearly all actives have a fitted effect of over 55% in size
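Cell growth measured by CellTiter-Glo luminescence after a minimum 48 h, 37 C compound exposure with 20 nM CPT in Tdp1-knockout DT40 cells stably expressing hTDP1, seeded 400/well; qHTS titration format.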
DT40 TDP1 no CPT: qHTS for Inhibitors of human tyrosyl-DNA phosphodiesterase 1 (TDP1): qHTS in cells in absence of CPT. 420,000 compounds, 15% hits. DT40 Tdp1-/- hTDP1 cells, no CPT, ATP luminescence, 48 h. Potency, µM (highest dose often 46.2 µM), for inactives: top-dose activity change, negative = growth inhibition, actives largely listed as inhibitors. AID 686978, 2013; further: potency means the concentration at half of the fitted maximal effect; nearly all actives have a fitted effect of over 55% in size
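No-CPT arm: Tdp1-/-;hTDP1 DT40 cells (400/well) plus compounds, incubated ≥48 hr at 37 °C. Readout CellTiter-Glo luminescence.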
ELG1 repair inh: ELG1-dependent DNA repair inhibition; 330,000 compounds, 2.3% hits; Potency, µM (titrated, usually from 46.1 µM), without a hit: top-dose activity change, negative = inhibition, hits mostly inhibitors; HEK293T ELG1-luciferase reporter, luminescence, 16 h; DNA damage induced by 5-fluorouridine; further: potency means the concentration at half of the fitted maximal effect; nearly all actives have a fitted effect of over 55% in size
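Reporter activity after DNA damage by 5-fluorouridine is monitored. Compound-treated cells incubate 16 hr at 37 °C, then ONE-Glo is added for 30 min before luminescence reading.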
Giardia killer: kills Giardia lamblia. Giardia lamblia trophozoite viability. AID 540267. 340,000 compounds, 0.15% hits. activity change, % at 7.66 µM, hits read low; in the data active means activity change below about -80%; inconclusive means between about -30% and that limit;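 further: parasites exposed to compound for two days anaerobically before the ATP read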
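Trophozoite viability was measured as ATP-dependent luminescence, read 15-30 min after reagent addition. Before that, parasites at 100 cells/well were exposed to compounds for 48 h, anaerobically, at 37 deg C.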
TDP1 inh: TDP1 (human) enzyme inhibition | 350,000 compounds, 0.28% hits | Q9NUW8 | recombinant TDP1, AlphaScreen DNA substrate cleavage | AID 485290 | Potency, µM (series often up to 130 µM), without a hit: at the top dose activity change, negative = inhibition, hits mostly inhibitors; further: potency means the concentration at half of the fitted maximal effect; nearly all actives have a fitted effect of over 40% in size
Target sequence (Q9NUW8 whole entry, looked up): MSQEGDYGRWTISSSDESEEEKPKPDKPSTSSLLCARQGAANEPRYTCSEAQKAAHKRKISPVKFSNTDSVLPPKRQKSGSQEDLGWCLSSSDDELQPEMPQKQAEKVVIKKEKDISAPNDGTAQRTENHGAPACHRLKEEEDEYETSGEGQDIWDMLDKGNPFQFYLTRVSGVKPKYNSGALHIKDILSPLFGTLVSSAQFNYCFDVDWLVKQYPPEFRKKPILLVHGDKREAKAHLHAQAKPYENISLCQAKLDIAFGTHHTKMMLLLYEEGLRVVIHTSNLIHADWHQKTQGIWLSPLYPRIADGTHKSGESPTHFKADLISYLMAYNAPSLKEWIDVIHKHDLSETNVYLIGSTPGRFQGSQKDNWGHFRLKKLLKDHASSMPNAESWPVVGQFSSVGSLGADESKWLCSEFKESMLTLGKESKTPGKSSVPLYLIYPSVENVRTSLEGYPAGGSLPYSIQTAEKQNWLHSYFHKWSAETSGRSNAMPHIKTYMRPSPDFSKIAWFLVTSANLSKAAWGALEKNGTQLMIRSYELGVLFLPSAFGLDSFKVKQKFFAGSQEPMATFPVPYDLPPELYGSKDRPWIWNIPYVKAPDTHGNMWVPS
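E. coli-derived human Tdp1, 1 nM final. Cpd preinc 15 min RT; substrate 15 nM final, 5 min RT; AS bead mix 10 ug/ml final, 10 min RT. Signal loss = tyrosine-FITC cleavage. No-enzyme wells = max signal.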
ELG1 FLuc counter: luciferase inhibition in cell-free luciferin readout for ELG1 hits; 350 compounds, 3% hits; AID 624247; Potency, µM (top dose mostly 46.1 µM), for inactives: at the top dose activity change, negative = inhibition, most hits filed as inhibitors; shares compounds with ELG1 repair inh; cell-free firefly luciferase luminescence counter-screen, ViewLux; further: potency means the concentration at half of the fitted maximal effect
ELG1 Luc conf: human ELG1 repair inhibition, luciferase-tagged ELG1 confirmation | shares compounds with ELG1 repair inh | HEK293T ELG1-luciferase levels, luminescence; cells co-treated with 5-fluorouridine | Potency, µM (highest dose often 46.1 µM), for inactives: at the highest dose activity change, negative = inhibition, usual class: inhibitors | 670 compounds, 68% hits | AID 624248; further: potency means the concentration at half of the fitted maximal effect; nearly all actives have a fitted effect of over 55% in size
ELG1-Luc MMS: confirmation of human ELG1 repair inhibitors, MMS stimulated | shares compounds with ELG1 repair inh | HEK293T luciferase-tagged ELG1 level, MMS stimulated | Potency, µM (doses to about 46.1 µM), for inactives: top-dose activity change, negative = inhibition, actives largely listed as inhibitors | 670 compounds, 53% hits | AID 624249; further: potency means the concentration at half of the fitted maximal effect; nearly all actives have a fitted effect of over 60% in size
ELG1 5FU viab: confirmation of ELG1 repair inhibitors: viability with 5FU | shares compounds with ELG1 repair inh | cell viability with 5-FU, ELG1-dependent repair | Potency, µM (titrated, usually from 46.1 µM), for the others: top-dose activity change, negative = viability loss, hits mostly cytotoxic | 670 tested, under 10 active | AID 624250;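 further: ELG1-luc HEK293T cells cotreated with 5-fluorouridine at 10 µM final; potency means the concentration at half of the fitted maximal effect; viability measured 16 h after compound addition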
ELG1 MMS cell: confirmation of ELG1 repair inhibitors: viability with MMS. Cell viability with MMS, ELG1-dependent DNA repair. Potency, µM (doses to about 46.1 µM), for inactives: top-dose activity change, negative = viability loss, usual class: cytotoxic. AID 624251. shares compounds with ELG1 repair inh. 670 compounds, 33% hits;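 further: ELG1-luc HEK293T cells co-treated with 10 µM MMS; potency means the concentration at half of the fitted maximal effect; viability read 16 h after compound addition; nearly all actives have a fitted effect of over 60% in size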
ELG1 unstim viab: counter-screen for ELG1 repair inhibitors: unstimulated cell viability; shares compounds with ELG1 repair inh; cell viability counter-screen, unstimulated, luminescence; Potency, µM (highest dose often 45.9 µM), for inactives: at the highest dose activity change, negative = loss of viability, usual class: cytotoxic; 900 compounds, 8% hits;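 further: potency means the concentration at half of the fitted maximal effect; compound exposure lasted 16 hours before reading; nearly all actives have a fitted effect of over 55% in size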
FLuc biochem: inhibits purified firefly luciferase, counter-screen for ELG1 hits | shares compounds with ELG1 repair inh | purified firefly luciferase, luminescence counter-screen | Potency, µM (top dose mostly 57.5 µM), inactives show at the highest dose activity, negative = inhibition, usual class: inhibitors | 350 compounds, 10% hits; further: potency means the concentration at half of the fitted maximal effect
Numbers without * were called inactive; [ ] = remark or other dose. Unless noted, the call rests on the fitted dose curve; in most records, active means well fitted curve in the direction sought with a large enough effect; inconclusive means small, poorly fitted or top-dose-only effect, or another doubt; inactive means no such curve, though single readings can be large; an effect the other way counts as inactive or inconclusive. On the % scale 0 is the no-effect control and ±100 the full control effect.

For COc1ccc2c(c1OC)C(=O)N1c3ccccc3C(=O)N(c3ccccc3)C21 (stereo not given) the results were IL-1B inflam inh -12, DT40 TDP1 CPT 12µM*, DT40 TDP1 no CPT 9.2µM*, ELG1 repair inh inconclusive, Giardia killer 11, TDP1 inh 9%, ELG1 FLuc counter -11%, ELG1 Luc conf 2.2µM*, ELG1-Luc MMS 5µM*, ELG1 5FU viab 0%, ELG1 MMS cell inconclusive, ELG1 unstim viab inconclusive and FLuc biochem 1%.
Screening Cc1ccc2c(c1)S/C(=C/c1ccc[n+](CCO)c1)N2C returned IL-1B inflam inh -26, DT40 TDP1 CPT 0.65µM*, DT40 TDP1 no CPT 1.2µM*, ELG1 repair inh 2.9µM*, Giardia killer 14, TDP1 inh 4%, ELG1 Luc conf 2%, ELG1-Luc MMS 8.9µM*, ELG1 5FU viab -14%, ELG1 MMS cell 8.9µM* and ELG1 unstim viab inconclusive.
Screening Cc1ccc(C2CC(=O)Oc3ccc(C(C)(C)C)cc32)cc1 (stereo not given) returned TDP1 inh -2%.
Screening COc1ccc(CN2CCN(C3CCC3)CC2CCO)cc1C (stereo not given) returned IL-1B inflam inh -11, DT40 TDP1 CPT -1%, DT40 TDP1 no CPT -9%, ELG1 repair inh -4%, Giardia killer 3 and TDP1 inh 0%.
For Cc1ccc2c(c1)C/C(=C/c1ccc(N(C)C)cc1)C2=O the results were DT40 TDP1 CPT inconclusive, DT40 TDP1 no CPT inconclusive and ELG1 unstim viab 0%.
Screening CN(C(=O)CN1C(=O)c2ccccc2S1(=O)=O)C1CCCCC1 returned IL-1B inflam inh 17, DT40 TDP1 CPT 0%, DT40 TDP1 no CPT -14%, ELG1 repair inh inconclusive, Giardia killer 13, TDP1 inh 2% and ELG1 unstim viab -2%.
Screening CCC1CN(CC(=O)NC(C)CO)Cc2cc(OC)ccc2O1 (stereo not given) returned DT40 TDP1 CPT 14%[9.04 µM] and DT40 TDP1 no CPT -8%.
For CS(=O)(=O)Nc1ccc(C(=O)Nc2ccc(S(=O)(=O)N3CCCC3)cc2)cc1 the results were IL-1B inflam inh -11, DT40 TDP1 CPT -10%, DT40 TDP1 no CPT inconclusive, ELG1 repair inh inconclusive, Giardia killer -1 and TDP1 inh 8%.
Screening O=C(NNC(=S)NC(=O)c1ccccc1[N+](=O)[O-])c1ccccc1[N+](=O)[O-] returned IL-1B inflam inh -18, DT40 TDP1 CPT -2%, DT40 TDP1 no CPT -4%, ELG1 repair inh 18%, Giardia killer -4 and TDP1 inh 10%.
COC(=O)C1=C[C@@H](C(=O)OC)C2C3=C(C(=O)[C@]2(CC(C)C)NC(=O)c2ccccc2)[C@H](C)n2c(=O)n(C)c(=O)n2[C@@H]3C1 (stereo not given in full) was read as Giardia killer -19 and TDP1 inh 8%.
`CCCn1c(N2CCN(CC(=O)c3c(C)n(C)c4ccc(OC)cc34)CC2)nc2c1c(=O)[nH]c(=O)n2C` gave IL-1B inflam inh -19, DT40 TDP1 CPT inconclusive, DT40 TDP1 no CPT 21µM*, ELG1 repair inh 1.5µM*, Giardia killer 6, TDP1 inh 2%, ELG1 FLuc counter -6%, ELG1 Luc conf 3.5µM*, ELG1-Luc MMS inconclusive, ELG1 5FU viab inconclusive, ELG1 MMS cell -18%, ELG1 unstim viab inconclusive and FLuc biochem -15%.
Screening COc1ccc2c(c1OC)C(=O)N1c3ccccc3C(=O)N(c3ccc(F)cc3)C21 (stereo not given) returned IL-1B inflam inh -15, DT40 TDP1 CPT inconclusive, DT40 TDP1 no CPT 12µM*, ELG1 repair inh inconclusive, Giardia killer -3, TDP1 inh 6%, ELG1 FLuc counter inconclusive, ELG1 Luc conf 5µM*, ELG1-Luc MMS 7.9µM*, ELG1 5FU viab -2%, ELG1 MMS cell inconclusive, ELG1 unstim viab inconclusive and FLuc biochem -3%.
For CCN(CC)C(=O)c1sc(NC(=O)c2cccnc2)c(C(=O)OC)c1C the results were IL-1B inflam inh 22, DT40 TDP1 CPT 0%, DT40 TDP1 no CPT -26%, ELG1 repair inh 2.6µM*, Giardia killer 6, TDP1 inh 6%, ELG1 Luc conf 3.1µM*, ELG1-Luc MMS -10%, ELG1 5FU viab inconclusive, ELG1 MMS cell 9% and ELG1 unstim viab inconclusive.
`CCCCc1nc(SCCN2CCOCC2)c2c(=O)n(C)c(=O)n(C)c2n1` gave IL-1B inflam inh 36, DT40 TDP1 CPT 5%, DT40 TDP1 no CPT -18%, ELG1 repair inh -2%, Giardia killer 1 and TDP1 inh -1%.
